Assay results reported in the supplement of paper PMC11732987, “Enantioselective OTUD7B fragment discovery through chemoproteomics screening and high-throughput optimisation” (Communications Chemistry, 2025).

Columns and labels:
Assay in all cases: log2 ratio of Biotin-Ahx-Ub-VS probe labelling (fragment/DMSO); higher = less target engagement (more negative = stronger competition), active = hit call of the paper (q ≤ 0.05, log2 ratio ≤ -1)
Details in all cases: compound concentration: 200 uM; treatment time: 3 h
USP34 = USP34 (UniProt Q70CQ2)
In short: (§1)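 Each value is an average log2 ratio of fragment to vehicle, tested by unpaired t-test. The underlying Spectronaut label-free quantities were global-median-normalised, and only proteins with ≥2 unique peptides were included. Triplicate HEK293T lysate samples (495 µg) were exposed to fragment at 200 µM or vehicle for 3 h, then to Biotin-Ahx-Ub-VS at 0.5 µM final for 1 h, before NeutrAvidin enrichment of labelled DUBs, LysC and trypsin digestion, and diaPASEF LC-MS/MS.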

USP36 = biological target: T1, USP36 (UniProt Q9P275)
T1 sequence (whole entry): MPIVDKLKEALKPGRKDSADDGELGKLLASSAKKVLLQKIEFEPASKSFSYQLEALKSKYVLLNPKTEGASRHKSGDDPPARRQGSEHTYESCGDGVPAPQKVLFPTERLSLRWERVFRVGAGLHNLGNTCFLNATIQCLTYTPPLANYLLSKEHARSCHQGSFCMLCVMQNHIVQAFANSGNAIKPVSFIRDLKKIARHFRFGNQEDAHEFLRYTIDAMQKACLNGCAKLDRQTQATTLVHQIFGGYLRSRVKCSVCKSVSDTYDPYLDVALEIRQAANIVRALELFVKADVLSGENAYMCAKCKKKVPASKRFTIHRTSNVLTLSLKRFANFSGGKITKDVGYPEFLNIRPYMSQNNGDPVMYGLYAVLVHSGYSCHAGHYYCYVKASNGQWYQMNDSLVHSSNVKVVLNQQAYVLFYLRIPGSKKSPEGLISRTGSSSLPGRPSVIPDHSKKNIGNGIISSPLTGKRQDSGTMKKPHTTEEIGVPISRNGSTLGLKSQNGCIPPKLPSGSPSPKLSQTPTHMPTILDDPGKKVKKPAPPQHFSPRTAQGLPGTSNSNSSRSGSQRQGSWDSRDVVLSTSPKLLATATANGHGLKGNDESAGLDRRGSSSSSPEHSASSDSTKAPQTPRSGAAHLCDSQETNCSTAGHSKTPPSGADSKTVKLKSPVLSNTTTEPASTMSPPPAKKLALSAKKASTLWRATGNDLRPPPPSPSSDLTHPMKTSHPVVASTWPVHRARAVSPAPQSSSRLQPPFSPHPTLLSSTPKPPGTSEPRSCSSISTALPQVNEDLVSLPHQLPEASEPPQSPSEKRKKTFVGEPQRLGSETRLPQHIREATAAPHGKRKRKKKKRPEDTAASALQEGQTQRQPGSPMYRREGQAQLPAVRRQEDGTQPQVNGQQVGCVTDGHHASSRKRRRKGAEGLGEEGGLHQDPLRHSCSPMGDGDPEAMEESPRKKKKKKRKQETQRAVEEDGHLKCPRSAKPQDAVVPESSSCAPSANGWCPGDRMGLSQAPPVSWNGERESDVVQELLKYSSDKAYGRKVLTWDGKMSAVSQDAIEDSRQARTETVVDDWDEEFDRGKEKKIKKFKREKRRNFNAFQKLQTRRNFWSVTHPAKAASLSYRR
In short: as §1

USP38 = biological target: T2, USP38 (UniProt Q8NB14)
T2 sequence (whole entry): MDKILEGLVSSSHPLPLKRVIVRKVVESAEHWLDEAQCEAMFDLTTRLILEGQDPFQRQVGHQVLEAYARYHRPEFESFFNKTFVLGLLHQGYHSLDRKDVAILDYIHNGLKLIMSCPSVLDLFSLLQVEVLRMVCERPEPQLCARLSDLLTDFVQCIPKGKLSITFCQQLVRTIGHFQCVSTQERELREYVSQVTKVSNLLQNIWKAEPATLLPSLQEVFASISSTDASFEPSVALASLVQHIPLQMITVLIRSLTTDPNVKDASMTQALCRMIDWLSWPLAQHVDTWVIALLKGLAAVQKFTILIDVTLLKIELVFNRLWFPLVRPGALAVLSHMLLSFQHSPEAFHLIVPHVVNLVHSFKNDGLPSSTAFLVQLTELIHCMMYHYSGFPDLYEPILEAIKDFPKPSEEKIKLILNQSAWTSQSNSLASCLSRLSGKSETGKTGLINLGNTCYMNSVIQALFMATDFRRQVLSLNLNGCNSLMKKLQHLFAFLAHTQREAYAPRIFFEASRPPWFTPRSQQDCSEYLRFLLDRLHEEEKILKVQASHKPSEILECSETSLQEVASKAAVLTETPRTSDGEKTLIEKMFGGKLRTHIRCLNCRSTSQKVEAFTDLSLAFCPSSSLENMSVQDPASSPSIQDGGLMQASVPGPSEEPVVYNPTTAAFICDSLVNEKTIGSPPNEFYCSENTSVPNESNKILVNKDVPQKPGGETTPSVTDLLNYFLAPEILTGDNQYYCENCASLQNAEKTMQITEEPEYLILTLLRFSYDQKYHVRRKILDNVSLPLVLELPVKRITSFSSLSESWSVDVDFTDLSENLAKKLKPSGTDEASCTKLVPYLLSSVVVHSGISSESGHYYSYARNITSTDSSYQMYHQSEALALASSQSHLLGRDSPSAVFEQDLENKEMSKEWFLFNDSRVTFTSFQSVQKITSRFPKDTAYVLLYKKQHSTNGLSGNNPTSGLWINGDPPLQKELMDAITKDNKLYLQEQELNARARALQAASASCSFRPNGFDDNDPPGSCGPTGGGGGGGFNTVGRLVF
In short: as §1

USP39 = biological target: T3, USP39 (UniProt Q53GS9)
T3 sequence (whole entry): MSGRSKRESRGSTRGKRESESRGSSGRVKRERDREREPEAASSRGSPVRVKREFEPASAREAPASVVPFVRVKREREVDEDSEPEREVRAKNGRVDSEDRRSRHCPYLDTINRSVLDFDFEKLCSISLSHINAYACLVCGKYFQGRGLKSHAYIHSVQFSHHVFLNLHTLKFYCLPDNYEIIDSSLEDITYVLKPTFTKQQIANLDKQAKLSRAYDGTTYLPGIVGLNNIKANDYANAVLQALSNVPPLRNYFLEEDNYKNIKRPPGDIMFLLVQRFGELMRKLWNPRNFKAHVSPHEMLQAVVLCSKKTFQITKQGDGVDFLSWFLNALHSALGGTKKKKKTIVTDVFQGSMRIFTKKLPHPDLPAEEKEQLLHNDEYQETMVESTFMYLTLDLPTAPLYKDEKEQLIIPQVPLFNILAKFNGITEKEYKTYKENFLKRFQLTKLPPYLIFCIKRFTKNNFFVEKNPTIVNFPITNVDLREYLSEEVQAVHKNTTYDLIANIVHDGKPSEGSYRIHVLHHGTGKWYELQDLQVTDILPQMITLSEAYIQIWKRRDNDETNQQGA
In short: as §1

USP4 = biological target: T4, USP4 (UniProt Q13107)
T4 sequence (whole entry): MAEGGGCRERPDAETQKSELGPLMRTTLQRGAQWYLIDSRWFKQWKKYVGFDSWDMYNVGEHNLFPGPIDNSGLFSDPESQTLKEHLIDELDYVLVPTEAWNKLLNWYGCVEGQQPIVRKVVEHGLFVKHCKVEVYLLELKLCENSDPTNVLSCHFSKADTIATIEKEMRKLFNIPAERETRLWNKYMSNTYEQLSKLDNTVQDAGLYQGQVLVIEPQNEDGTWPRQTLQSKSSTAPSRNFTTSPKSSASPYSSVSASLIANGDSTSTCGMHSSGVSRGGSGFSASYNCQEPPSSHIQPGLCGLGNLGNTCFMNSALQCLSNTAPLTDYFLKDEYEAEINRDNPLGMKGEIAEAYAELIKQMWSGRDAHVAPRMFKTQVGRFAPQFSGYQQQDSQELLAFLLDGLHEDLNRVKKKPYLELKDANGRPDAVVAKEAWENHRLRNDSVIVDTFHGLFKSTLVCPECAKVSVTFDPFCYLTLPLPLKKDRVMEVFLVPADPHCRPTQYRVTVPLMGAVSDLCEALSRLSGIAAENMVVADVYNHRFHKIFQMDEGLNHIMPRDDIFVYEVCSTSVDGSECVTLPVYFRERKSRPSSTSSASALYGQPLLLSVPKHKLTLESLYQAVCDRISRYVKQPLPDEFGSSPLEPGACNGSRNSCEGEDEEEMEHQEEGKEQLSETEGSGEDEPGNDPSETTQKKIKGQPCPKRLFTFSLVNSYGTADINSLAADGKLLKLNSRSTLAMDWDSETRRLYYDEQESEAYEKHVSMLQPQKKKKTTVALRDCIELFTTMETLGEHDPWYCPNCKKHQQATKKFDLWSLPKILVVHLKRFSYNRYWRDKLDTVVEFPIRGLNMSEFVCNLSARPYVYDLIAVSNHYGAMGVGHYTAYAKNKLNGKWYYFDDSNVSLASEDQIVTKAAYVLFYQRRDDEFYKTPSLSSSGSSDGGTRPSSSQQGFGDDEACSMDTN
In short: as §1

Measured: log2 ratio of Biotin-Ahx-Ub-VS probe labelling

Sequence of USP34 (Q70CQ2 whole entry, the tested form may be a part): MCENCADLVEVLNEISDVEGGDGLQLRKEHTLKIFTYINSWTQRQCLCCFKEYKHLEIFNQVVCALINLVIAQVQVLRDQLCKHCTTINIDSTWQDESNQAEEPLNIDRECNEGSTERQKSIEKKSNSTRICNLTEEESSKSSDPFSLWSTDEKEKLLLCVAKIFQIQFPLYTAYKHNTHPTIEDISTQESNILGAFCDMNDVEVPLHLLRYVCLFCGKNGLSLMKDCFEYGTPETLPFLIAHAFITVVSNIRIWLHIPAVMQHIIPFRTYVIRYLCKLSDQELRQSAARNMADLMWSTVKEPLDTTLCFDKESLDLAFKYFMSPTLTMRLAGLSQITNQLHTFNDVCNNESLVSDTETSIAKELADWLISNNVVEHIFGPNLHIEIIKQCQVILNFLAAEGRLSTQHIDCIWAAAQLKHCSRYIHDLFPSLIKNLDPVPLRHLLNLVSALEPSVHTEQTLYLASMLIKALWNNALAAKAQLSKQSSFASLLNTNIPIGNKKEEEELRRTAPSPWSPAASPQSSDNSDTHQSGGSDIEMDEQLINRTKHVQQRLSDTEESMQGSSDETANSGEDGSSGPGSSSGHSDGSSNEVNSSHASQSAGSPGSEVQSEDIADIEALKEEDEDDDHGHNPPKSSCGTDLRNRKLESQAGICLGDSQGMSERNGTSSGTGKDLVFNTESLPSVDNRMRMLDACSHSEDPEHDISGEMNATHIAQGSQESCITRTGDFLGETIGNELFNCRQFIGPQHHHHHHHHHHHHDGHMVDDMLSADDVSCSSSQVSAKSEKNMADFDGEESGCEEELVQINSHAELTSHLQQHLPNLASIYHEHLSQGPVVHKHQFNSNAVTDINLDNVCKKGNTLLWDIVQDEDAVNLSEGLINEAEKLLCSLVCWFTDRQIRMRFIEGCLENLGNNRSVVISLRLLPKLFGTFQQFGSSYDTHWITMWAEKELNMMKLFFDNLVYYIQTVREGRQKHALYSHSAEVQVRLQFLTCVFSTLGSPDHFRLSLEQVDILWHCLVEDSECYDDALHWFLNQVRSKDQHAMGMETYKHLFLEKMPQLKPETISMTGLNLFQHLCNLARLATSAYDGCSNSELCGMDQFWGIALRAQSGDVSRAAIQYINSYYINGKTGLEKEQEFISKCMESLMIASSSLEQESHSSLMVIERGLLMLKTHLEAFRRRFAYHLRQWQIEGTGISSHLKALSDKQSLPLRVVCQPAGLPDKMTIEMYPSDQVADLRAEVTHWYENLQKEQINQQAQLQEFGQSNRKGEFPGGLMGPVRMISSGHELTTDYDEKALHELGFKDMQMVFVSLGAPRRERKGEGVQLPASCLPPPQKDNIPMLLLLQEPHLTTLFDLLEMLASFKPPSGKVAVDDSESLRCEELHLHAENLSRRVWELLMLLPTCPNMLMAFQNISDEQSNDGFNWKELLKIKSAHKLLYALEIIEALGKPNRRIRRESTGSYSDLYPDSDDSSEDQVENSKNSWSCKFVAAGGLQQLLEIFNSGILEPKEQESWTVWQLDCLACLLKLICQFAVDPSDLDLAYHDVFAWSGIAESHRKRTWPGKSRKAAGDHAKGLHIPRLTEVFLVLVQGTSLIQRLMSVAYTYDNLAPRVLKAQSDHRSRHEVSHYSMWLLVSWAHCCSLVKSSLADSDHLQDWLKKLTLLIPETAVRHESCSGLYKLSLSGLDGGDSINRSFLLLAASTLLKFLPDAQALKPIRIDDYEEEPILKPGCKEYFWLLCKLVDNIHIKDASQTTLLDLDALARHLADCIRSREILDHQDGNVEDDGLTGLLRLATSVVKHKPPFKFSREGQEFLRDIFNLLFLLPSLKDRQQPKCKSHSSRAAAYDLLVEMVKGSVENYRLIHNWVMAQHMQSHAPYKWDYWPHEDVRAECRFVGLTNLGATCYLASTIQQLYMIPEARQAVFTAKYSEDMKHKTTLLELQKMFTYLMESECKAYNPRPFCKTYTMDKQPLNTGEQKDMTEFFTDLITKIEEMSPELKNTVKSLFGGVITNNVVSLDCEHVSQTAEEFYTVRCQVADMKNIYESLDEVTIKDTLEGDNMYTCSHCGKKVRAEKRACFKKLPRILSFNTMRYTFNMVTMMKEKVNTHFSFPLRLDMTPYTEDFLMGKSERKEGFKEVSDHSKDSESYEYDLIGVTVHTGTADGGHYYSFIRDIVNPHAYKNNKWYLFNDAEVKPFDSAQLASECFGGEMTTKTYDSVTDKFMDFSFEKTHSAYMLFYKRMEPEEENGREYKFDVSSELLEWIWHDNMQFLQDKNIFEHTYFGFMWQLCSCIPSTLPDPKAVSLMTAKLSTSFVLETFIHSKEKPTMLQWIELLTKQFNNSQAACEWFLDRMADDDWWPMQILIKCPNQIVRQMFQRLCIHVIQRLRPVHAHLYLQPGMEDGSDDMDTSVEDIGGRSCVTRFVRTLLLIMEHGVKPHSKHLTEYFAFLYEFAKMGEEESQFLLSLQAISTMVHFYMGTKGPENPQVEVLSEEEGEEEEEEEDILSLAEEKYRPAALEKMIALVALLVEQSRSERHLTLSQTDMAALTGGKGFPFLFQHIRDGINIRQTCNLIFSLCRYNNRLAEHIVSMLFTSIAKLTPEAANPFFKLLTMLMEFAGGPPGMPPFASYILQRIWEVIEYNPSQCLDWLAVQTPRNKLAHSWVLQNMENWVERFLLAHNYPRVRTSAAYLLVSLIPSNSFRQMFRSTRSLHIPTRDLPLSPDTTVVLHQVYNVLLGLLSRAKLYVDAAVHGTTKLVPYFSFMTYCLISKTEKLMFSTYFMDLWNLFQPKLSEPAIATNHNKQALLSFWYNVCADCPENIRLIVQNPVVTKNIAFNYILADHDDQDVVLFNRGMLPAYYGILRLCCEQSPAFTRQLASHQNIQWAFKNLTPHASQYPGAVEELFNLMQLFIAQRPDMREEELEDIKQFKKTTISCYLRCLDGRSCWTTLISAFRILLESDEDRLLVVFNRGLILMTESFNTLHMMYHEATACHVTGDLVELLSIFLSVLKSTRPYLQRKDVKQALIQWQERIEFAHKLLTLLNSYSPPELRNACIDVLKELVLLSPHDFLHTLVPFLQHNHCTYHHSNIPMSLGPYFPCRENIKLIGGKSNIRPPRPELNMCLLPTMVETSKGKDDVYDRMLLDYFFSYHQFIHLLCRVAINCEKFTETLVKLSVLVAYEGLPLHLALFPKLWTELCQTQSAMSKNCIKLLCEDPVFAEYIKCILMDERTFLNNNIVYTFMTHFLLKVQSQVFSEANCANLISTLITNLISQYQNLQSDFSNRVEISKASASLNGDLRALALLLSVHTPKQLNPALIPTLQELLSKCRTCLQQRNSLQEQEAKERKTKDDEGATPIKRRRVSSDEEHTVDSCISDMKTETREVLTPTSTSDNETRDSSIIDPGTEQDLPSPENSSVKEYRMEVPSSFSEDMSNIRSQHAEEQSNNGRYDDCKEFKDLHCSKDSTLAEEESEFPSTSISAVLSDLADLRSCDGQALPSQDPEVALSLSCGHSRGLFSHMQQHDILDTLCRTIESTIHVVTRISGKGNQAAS

NC(=O)C1CCCN(C(=O)CCl)C1 (stereo not given)
inactive: USP34 -0.00128 | USP36 0.0237 | USP38 -0.242 | USP39 -0.334 | USP4 -0.0203
